Four compounds from PubChem BioAssay (NCATS) can be followed below.

Each structure is given as a SMILES string. Results filed as inconclusive are left out. Calls of active or inactive are those of the source. Unless noted, the call rests on the fitted dose curve; in most records, active means well fitted curve in the direction sought with a large enough effect; inconclusive means small, poorly fitted or top-dose-only effect, or another doubt; inactive means no such curve, though single readings can be large; an effect the other way counts as inactive or inconclusive.

Assay [1] in a line: qHTS profiling for inhibitors of Plasmodium falciparum (3D7) proliferation (AID 743322; call rule not given here;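 further: infected erythrocytes exposed to compound for 72 h before lysis; 100% = DMSO vehicle wells and 0% = 0.29 µM artemisinin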). The conditions noted are these: P. falciparum 3D7 proliferation; at 28.7 µM (top of the series) unless noted. The method in brief: (§1)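 Parasite DNA was quantified by SYBR Green I fluorescence (ex 485, em 535 nm) after overnight lysis in saponin/Triton buffer at room temperature. Cultures at 0.3% parasitemia and 2.5% hematocrit were first exposed to compound for 72 h at 37 C; signals were normalised to artemisinin (0.29 uM) and vehicle wells.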
Background: qHTS replaces the single test concentration by a dilution series.

Assay [2] is described as follows: qHTS profiling for inhibitors of Plasmodium falciparum (DD2) proliferation (AID 743323; call rule not given here). The following applies: lower = more inhibition; at 28.7 µM (top of the series) unless noted. The method in brief: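 Parasite DNA quantified by SYBR Green fluorescence (ex 485, em 535 nm) after saponin/Triton lysis and overnight dark incubation. Cultures: 0.3% parasitemia, 2.5% hematocrit, 72 h, 37 C; data scaled between DMSO and 0.29 uM artemisinin.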

A short description of assay [3]: qHTS profiling for inhibitors of Plasmodium falciparum (HB3) proliferation (AID 743324).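 Further: 100% = DMSO vehicle wells and 0% = artemisinin-treated control wells.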 The conditions noted are these: Plasmodium falciparum HB3 blood-stage proliferation; at 28.7 µM (top of the series) unless noted. The essentials:
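SYBR Green fluorescence (485 ex/535 em) of lysed cultures, incubated overnight at room temperature in the dark, quantifies parasite DNA. Infected erythrocytes at 0.3% parasitemia and 2.5% hematocrit were exposed 72 h; values normalized to DMSO and 0.29 uM artemisinin controls.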

Assay [4] is described as follows: qHTS profiling of the MIPE4 collection as inhibitors of Plasmodium falciparum (3D7) proliferation (AID 743344; call rule not given here;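 further: scaled between DMSO vehicle wells and 0.29 µM artemisinin as full inhibition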). The conditions noted are these: P. falciparum 3D7 in erythrocytes, SYBR Green DNA fluorescence, 72 h; at 28.5 µM (top of the series) unless noted. The method in brief:
as §1

Assay [5] can be described thus: qHTS profiling of the MIPE4 collection as inhibitors of Plasmodium falciparum (DD2) proliferation (AID 743345; call rule not given here). The following applies: P. falciparum Dd2 in erythrocytes, SYBR Green DNA, 72 h; at 28.5 µM (top of the series) unless noted. The essentials:
as §1

Assay [6] in a line: qHTS profiling of the MIPE4 collection as inhibitors of Plasmodium falciparum (DD2) proliferation (Rep 2) (AID 743346; call rule not given here). The conditions noted are these: P. falciparum Dd2 in erythrocytes, SYBR Green DNA, 72 h; at 28.5 µM (top of the series) unless noted. The method in brief: as §1
Assay [7] is described as follows: qHTS profiling of the MIPE4 collection as inhibitors of Plasmodium falciparum (HB3) proliferation (AID 743347; call rule not given here;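 further: plate controls were DMSO vehicle wells for no effect and artemisinin wells for full effect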). The conditions noted are these: P. falciparum HB3 in erythrocytes, SYBR Green DNA, 72 h; at 28.5 µM (top of the series) unless noted. The method in brief:
as §1

Assay [8] is described as follows: Cell Proliferation Assay Versus the ED40515 IL2 Dependent ATL cell lines (AID 1053195; calls by dose curve). The conditions noted are these: ED40515 IL2-dependent ATL cells. The method in brief:
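CellTiter-Glo luminescence (15 min, RT) measured viability after 48 hours at 37C; cells were ED40515 +IL2, 1000/well, in phenol red-free RPMI with 5% FBS. Controls: DMSO and 9.2 uM bortezomib.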

Assay [9] is described as follows: High-throughput drug toxicity screening in the BPDCN cell line Gen2.2 (AID 1224824; call rule not given here;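 further: cells exposed to compounds for 48 h before reading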). The following applies: Gen2.2 BPDCN cells; at 45.8 µM (top of the series) unless noted. The method in brief: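 CellTiter-Glo luminescence after 48 h compound exposure of Gen2.2 cells; percent activity set with DMSO as 100% and bortezomib (9.2 uM final) as 0%. Cells seeded at 500 per well, RPMI + 10% FBS, 37 °C.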

A short description of assay [10]: High-throughput drug toxicity screening in the BPDCN cell line Cal-1 (AID 1224825; call rule not given here). The following applies: Cal-1 BPDCN cell viability, qHTS; at 45.8 µM (top of the series) unless noted. The essentials: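 Percent activity derived from CellTiter-Glo luminescence, scaling DMSO to 100% and 9.2 uM final bortezomib to 0%. BPDCN Cal-1 cells (500/well, RPMI plus 10% FBS) incubated with compounds 48 hours at 37C before reading.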

Assay [11] is described as follows: qHTS assay for measurement of the activity of small molecule inhibitors on Zika virus induced Caspase-3 activity in human iPSC derived neural progenitor cells (hNPCs) (AID 1224857). Further: % of control where 0% means no effect; nearly all actives have a fitted effect of over 65% in size. The method in brief: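 In medium with heparin 2 ug/ml and cyclopamine 2 uM, hNPCs (350 cells/well) received compound for one hour and then Zika virus at 2 FFU/cell; caspase activity was measured by Caspase-Glo 3/7 luminescence 6 h post-infection.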

Assay [12] can be described thus: qHTS assay for measurement of the activity of small molecule inhibitors on Zika virus induced Caspase-3 activity in human astrocytoma cells (AID 1224859).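 Further: plate controls were ZIKV-infected untreated cells for no effect and uninfected cells for full effect.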 The essentials:
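A cell-based luminescent caspase-3/7 assay used SNB-19 cells infected with ZIKV (2 FFU/cell) for 6 h following 1 h compound pretreatment.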

A short description of assay [13]: qHTS Screen of the MIPE 4.0 Collection Against Ewings Sarcoma (RDES) (AID 1259252). Further: nearly all actives have a fitted effect of over 35% in size. Further: potency means the concentration at half of the fitted maximal effect. The method in brief:
(§2)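 Cells plated in serum-containing RPMI (5% FBS) and treated with compound dilutions for 48 h. Readout luminescent viability; normalization relied on vehicle (no inhibition) and media-only columns (full inhibition).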

Assay [14] is described as follows: qHTS Screen of the MIPE 4.0 Collection Against Ewings Sarcoma (TC71) (AID 1259253). Further: potency means the concentration at half of the fitted maximal effect; nearly all actives have a fitted effect of over 40% in size. The essentials: as §2
Assay [15] in a line: qHTS Screen of the MIPE 4.0 Collection Against Ewings Sarcoma (EW8) (AID 1259255). Further: nearly all actives have a fitted effect of over 35% in size. Further: potency means the concentration at half of the fitted maximal effect.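 On viability: 100% = DMSO-treated cells and 0% = medium-only wells without cells.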 The method in brief: as §2
The nature of assay [16]: qHTS Screen of the MIPE 4.0 Collection Against Ewings Sarcoma (TC32) (AID 1259256). Further: nearly all actives have a fitted effect of over 45% in size. Further: potency means the concentration at half of the fitted maximal effect. The essentials:
as §2

A short description of assay [17]: Identifying Small Molecule Inhibitors of Pancreatic Cancer Stem Cells (A2780, Spheroid) (AID 1259357).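 Further: spheroids pre-formed over 14 days in stem cell medium on hydrogel; potency means the concentration at half of the fitted maximal effect; compound exposure lasted 48 h before the ATP luminescence read.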 The following applies: Potency: A2780 spheroid viability. The essentials:
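Spheroids grown 14 days in stem cell media on hydrogel-coated nonadherent plates; 2D lines seeded directly. Compounds added after 4 h attachment, 48 h at 37C, 5% CO2; CellTiter-Glo luminescence normalized to DMSO (no inhibition) and no-cell wells (full inhibition).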

Assay [18] can be described thus: Cell Proliferation Assay Versus the ED40515 IL2 Independent ATL cell lines (AID 1053194; calls by dose curve). The following applies: ED40515 IL2-independent ATL cells. The essentials:
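CellTiter-Glo luminescence, read after 15 min at RT, gave viability of IL-2-free ED40515 cells (1000/well, RPMI plus 5% FBS) following 48 h drug exposure at 37C. Control wells held DMSO or 9.2 uM bortezomib.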

With `COc1ccc2c3n(c(=NC(=O)c4cccnc4)nc2c1OC)CCN3`, in assay [1], the remaining parasite growth % (stronger effect = lower value) stood at 0.12%. Besides, in [2], the activity, percent of control amounted to 12.2%. For the same compound, the remaining proliferation (% of control), lower = more inhibition in assay [3] stood at 1.47%. In [4], the parasite growth, % of DMSO control came to 5.7%. The compound also yielded a parasite growth remaining, % of DMSO control (lower = more inhibition) in assay [5] of 10.1%. This compound also yielded a parasite growth, % of control (lower = inhibition) in assay [6] of 7.17%. In assay [7], the growth, % of control worked out at 3.38%. In addition, the Potency was 4.18 µM (active) in [8]; 2.09 µM (active) in [13]; 10.5 µM (active) in [14]; 20.9 µM (active) in assay [15]; 8.33 µM (active) in assay [16]; 3.32 µM (active) in [17]. The cell viability, % of control (lower = more cytotoxic) in assay [9] worked out at 9.57%. For the same compound, the viability (% of control) in assay [10] came to 12.7%. The Potency entry in assay [11] and in assay [12] was “inactive” in each case.
In the case of `OC[C@H](Cc1ccccc1)Nc1nc(Oc2ccc3c(c2)CCC3)nc2c1ncn2Cc1ccc(-c2ccccc2)cc1`, in assay [1], the remaining parasite growth % (stronger effect = lower value) stood at 6.42%. In assay [2], the activity, percent of control stood at 5.17%. Besides, the remaining proliferation (% of control), lower = more inhibition in assay [3] is -0.578%. For the same compound, in [4], the parasite growth, % of DMSO control stood at 33.7%. The parasite growth remaining, % of DMSO control (lower = more inhibition) in assay [5] is 44.8%. Further, in assay [6], the parasite growth, % of control (lower = inhibition) amounted to 27%. Moreover, in [7], the growth, % of control came out at 68.3%. Also, the results for the Potency in assay [18], in assay [13] and in assay [16] were 4.69 µM (active), 14.8 µM (active) and 6.62 µM (active), respectively. The cell viability, % of control (lower = more cytotoxic) in assay [9] turned out to be 408%. For the same compound, in assay [10], the viability (% of control) was 56.2%. In addition, the Potency entry in assay [11] and in assay [12] was “inactive” each time.
In the case of `CC[C@H](Nc1ncnc2nc[nH]c12)c1nc2cccc(F)c2c(=O)n1-c1ccccc1`, the Potency in assay [8] was 5.9 µM (active); in [13], 2.35 µM (active); in [14] it was 2.96 µM (active); in [15], 2.64 µM (active); in assay [16], 2.96 µM (active). Further, in assay [9], the cell viability, % of control (lower = more cytotoxic) came to 4.94%. For the same compound, the viability (% of control) in [10] came out at 18.8%. Moreover, the Potency result in [11] and in [12] was “inactive” throughout.
`CC1(C)SCCN(S(=O)(=O)c2ccc(OCC#CCO)cc2)[C@@H]1C(=O)NO`: the remaining parasite growth % (stronger effect = lower value) in assay [1] was determined as 107%. Moreover, the activity, percent of control in [2] worked out at 104%. Also, in [3], the remaining proliferation (% of control), lower = more inhibition is 81.4%. For the same compound, in [4], the parasite growth, % of DMSO control came out at 65.2%. This compound also came in with a parasite growth remaining, % of DMSO control (lower = more inhibition) in assay [5] of 66%. Besides, the parasite growth, % of control (lower = inhibition) in assay [6] came to 70%. The results for the Potency in assay [8] and in assay [14] were 23.5 µM (active) and 13.2 µM (active), respectively. In addition, in assay [9], the cell viability, % of control (lower = more cytotoxic) was 80%. In assay [10], the viability (% of control) worked out at 102%. Also, the Potency entry in [11], in assay [12], in assay [13], in assay [15] and in assay [16] was “inactive” in each case.
